{"source": "the supplement of paper PMC10681739", "data": [{"target": "RUNX1 (UniProt Q01196)", "sequence (Q01196 whole entry)": "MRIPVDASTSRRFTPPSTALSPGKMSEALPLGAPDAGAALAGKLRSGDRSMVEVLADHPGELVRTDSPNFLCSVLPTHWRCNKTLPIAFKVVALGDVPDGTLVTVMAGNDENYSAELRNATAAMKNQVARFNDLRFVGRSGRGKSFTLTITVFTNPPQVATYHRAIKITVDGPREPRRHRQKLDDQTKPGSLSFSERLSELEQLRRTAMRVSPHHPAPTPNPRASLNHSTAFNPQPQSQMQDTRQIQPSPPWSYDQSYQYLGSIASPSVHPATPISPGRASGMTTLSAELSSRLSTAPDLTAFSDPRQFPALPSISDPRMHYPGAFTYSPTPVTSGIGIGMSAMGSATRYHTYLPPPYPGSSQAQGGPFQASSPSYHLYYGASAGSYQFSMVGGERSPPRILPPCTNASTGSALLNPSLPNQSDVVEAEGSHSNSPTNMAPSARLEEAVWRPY", "test": "RUNX1 binding intensity (PBM fluorescence) in presence of ETS1, normalised to RUNX1-only experiment (arbitrary fluorescence units); higher = stronger binding", "details": "RUNX1 concentration 2 nM; ETS1 concentration 25 nM", "protocol": "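Cooperative gcPBM on 36-bp genomic probes with neighbouring ETS1 and RUNX1 sites. Recombinant human RUNX1 (2 nM) was incubated alone or with ETS1 (25 nM) and detected with anti-RUNX1 antibody plus Alexa488 secondary. Values are medians over 4 replicate spots; the RUNX1+ETS1 data were normalised to the RUNX1-only data. The probes sit in constant array flanks that are not printed.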", "values": [{"sequence": "TTACACAACAGGAAACTATGTTTAGCGGTTAATCCA", "RUNX1 binding intensity": 1580}, {"sequence": "GACATGCTCCGGAAGCTTGAGGTTTTAACGTTAAGG", "RUNX1 binding intensity": 1390}, {"sequence": "TCTGTGACTACGCGGATGTTGTGGGCGGCTACATGC", "RUNX1 binding intensity": 869}, {"sequence": "CCTGTTGATAAAACAGGATGTGGTAAAGAAGCTGGC", "RUNX1 binding intensity": 10300}, {"sequence": "TCTAAATCACTTCCTGTTACAGAAACCACAGGCCTG", "RUNX1 binding intensity": 4430}, {"sequence": "GCAGGACTTCCTGTGTTGTGCTAACCTCAAATTACA", "RUNX1 binding intensity": 2030}, {"sequence": "CGAGGGAGCCGGAAAGATGGTGGTTACCAGATCTGC", "RUNX1 binding intensity": 926}, {"sequence": "GACACAAGAACAGCAGGATGTGGTCAGAGGCGTCGT", "RUNX1 binding intensity": 3510}, {"sequence": "TTTCTGACACTCTCAGGATGTGGGTTTTCACACTGT", "RUNX1 binding intensity": 1320}, {"sequence": "ATGAGCTATTTCCTGCCTTGTGGTCAGAGCCAGACT", "RUNX1 binding intensity": 4330}, {"sequence": "CGCCGAACTTCCGGCAGTAAATTCCGTGGTTTCCCT", "RUNX1 binding intensity": 2400}, {"sequence": "AACCAAACAGCCACAGGAAGTGGTTTCTGTGATTCA", "RUNX1 binding intensity": 1960}, {"sequence": "CGTCTAATTGCAGGAAGTGGTTTGAAATGTTAATCT", "RUNX1 binding intensity": 3650}, {"sequence": "GGCCTCGGCCACATCCGGGTTCCACCGCAGATTCGG", "RUNX1 binding intensity": 6490}, {"sequence": "TCGCACCGGAACCCCTTGGCGGATTATGTGGGTTCC", "RUNX1 binding intensity": 862}, {"sequence": "GCTGATAGAACAGGATGTGGTAAAGAAGCAGGCCAA", "RUNX1 binding intensity": 7890}, {"sequence": "CAAGAGGAACCGGAACTTTGGAAACCACATTCTTAT", "RUNX1 binding intensity": 1480}, {"sequence": "CAGGGTGGAAACAGGAAGAGAAACCACACTTAACCT", "RUNX1 binding intensity": 1070}, {"sequence": "GAGGCCGAAAGGAAGTTTGAGGTTAAGCACAAGATG", "RUNX1 binding intensity": 1060}, {"sequence": "TCCCACATCCTGTGCTCGTGCAGTGGTTAGGCTCAA", "RUNX1 binding intensity": 2490}, {"sequence": "CCCAGCCCTGCTGCCGGATGTGGTGAGGCCCAGGTG", "RUNX1 binding intensity": 5400}]}]}
